Data: PubChem BioAssay (NCI)
Compounds without any hit were thinned out: in the full panel of roughly 83,000, 20% have a hit.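 Cell lines were cultured in 96-well plates, exposed to a single compound concentration, and assessed for percent growth 48 hours later.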 Active and inactive are the calls of the source. How the source made its calls: active means growth percent below 10; inactive means the rest.

The compounds below were run on MDA-MB-468 breast (assay: NCI-60 one-dose screen, 48 h (100 = growth as untreated, 0 = no growth, -100 = all killed)). Settings: 10 µM unless noted.
With `Cn1nnnc1-c1ccc(N)cc1` the growth was 117% (inactive).
In the case of `CN(C)CCn1c2ccc(Br)cc2c2nc3ccccc3nc21`, the growth is reported as 13% (inactive).
With `Nc1cc(F)ccc1NC(=O)c1ccc(NC(=O)C/C=C/c2cccnc2)cc1` the growth was 40.1% (inactive).
With `O=C(/C=C/c1ccccc1)n1c(-c2ccc(Cl)cc2)nc2ccccc21` the growth was -6.61% (active).
In the case of `CCCCCCCCCCCCCCCC(=O)OC[C@@]1(O)C[C@@]23CC[C@@H]4C(C)(C)[C@H](O)CC[C@@]4(C)[C@@H]2CC[C@H]1C3`, the growth is reported as 112% (inactive).
With `CCn1c2c(c3ccccc31)SC1c3cccn3CCN1C2=S` (stereo not given) the growth was -1.66% (active).
With `CCN(Cc1ccc(CN(CC)C(=O)C(Br)Br)cc1)C(=O)C(Br)Br` the growth was 17.6% (inactive).
In the case of `COc1ccc(NC(=O)c2cccc(-c3cc(=O)c4c(O)c(OC)c(OC)cc4o3)c2)cc1`, the growth is reported as 84.3% (inactive).
`CCSc1oc(-c2ccccc2)nc1[P+](c1ccccc1)(c1ccccc1)c1ccccc1` was tested, and the growth was -37.6% (active).
For `CCN(CC)Cc1cc(Nc2nc(NC3CCC(N(C)C)CC3)c3ccccc3n2)ccc1OC` (stereo not given), the growth was -15.1% (active).
`CC1(C)COB(OCC(C)(C)COB2OCC(C)(C)CO2)OC1` was tested, and the growth was 114% (inactive).
With `OC1CSSC1Cn1cnc2c(Nc3ccc(F)c(Cl)c3)ncnc21` (stereo not given) the growth was 2.83% (active).
In the case of `O=c1[nH]c([C@@H]2CCCN2)nc2c1oc1ccc(Cl)cc12`, the growth is reported as 33.6% (inactive).
`O=C(O)c1ccc(-c2nn(-c3ccc(C(F)(F)F)cc3)cc2CNc2ccc(Oc3ccccc3)cc2)cc1` was tested, and the growth was 117% (inactive).
`Cc1ncc(-c2ccoc2)c(NC2CCCCCC2)n1` was tested, and the growth was 105% (inactive).
